# Compounds without any hit were thinned out: in the full panel of roughly 79,000, 15% have a hit. The source made the active and inactive calls. No stated cut-off is given here; in the data, active means growth inhibition above about 70%; inactive means the rest.
# How the values were obtained:
# [1] = NCI Yeast Anticancer Drug Screen. Data for the rad50 strain (AID 155);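 further: 0% = growth of vehicle-only cultures of the same strain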; conditions: S. cerevisiae rad50 strain growth inhibition; at 50.0 µM; stronger effect = higher value
# In short: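 Readout: growth inhibition relative to vehicle-treated cultures. Compound exposure was carried out in a genetically defined yeast strain deficient in DNA damage repair.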
# [2] = NCI Yeast Anticancer Drug Screen. Data for the mec2-1 strain (AID 157); conditions: S. cerevisiae mec2-1 strain, at 50.0 µM, stronger effect = higher value
# In short: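 Using mec2-1 yeast: add compound, measure growth, express inhibition versus vehicle-treated cultures.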
# [3] = NCI Yeast Anticancer Drug Screen. Data for the sgs1 mgt1 strain (AID 161);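 further: 0% = growth of cultures given vehicle only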; conditions: S. cerevisiae sgs1 mgt1 strain, at 50.0 µM, stronger effect = higher value
# In short: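 This yeast growth screen uses a strain with defined DNA-repair lesions; compound-treated growth is compared with vehicle-treated growth.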
# [4] = NCI Yeast Anticancer Drug Screen. Data for the cln2 rad14 strain (AID 165);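 further: 0% = growth equal to vehicle treated cultures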; conditions: S. cerevisiae cln2 rad14 strain, at 50.0 µM, stronger effect = higher value
# In short: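 Yeast strain cln2 rad14, bearing defects in cell cycle control and DNA repair, serves as the test system; values reflect growth inhibition compared with vehicle.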
# [5] = NCI Yeast Anticancer Drug Screen. Data for the bub3 strain (AID 167); conditions: S. cerevisiae bub3 mutant strain, at 50.0 µM, stronger effect = higher value
# In short: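 Readout: yeast growth inhibition, expressed relative to vehicle-only wells. The test organism is a mutant strain from a panel with lesions in DNA repair or checkpoint genes.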
# [6] = NCI Yeast Anticancer Drug Screen. Data for the mlh1 rad18 strain (AID 175); conditions: S. cerevisiae mlh1 rad18 strain growth inhibition; at 50.0 µM; stronger effect = higher value
# In short: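 Steps: expose repair-defective yeast to compound; measure growth; express inhibition against vehicle-treated controls.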
Compound,growth inhibition [1],growth inhibition [2],growth inhibition [3],growth inhibition [4],growth inhibition [5],growth inhibition [6]
CCOC(=O)C1(Cc2ccccc2)Cc2ccccc2C1=O (stereo unspecified),7.75% (inactive),29.9% (inactive),79% (active),62.1% (inactive),73.7% (active),63.5% (inactive)
COc1ccc(C(=O)C(C(=O)C(=O)NCCCNC(=O)C(=O)C(C(=O)c2ccc(OC)cc2)c2ccc(OC)cc2)c2ccc(OC)cc2)cc1 (stereo unspecified),-11.9% (inactive),-25.6% (inactive),-7.1% (inactive),13.8% (inactive),-9.25% (inactive),-10.7% (inactive)
[O-]c1c2c(nn1-c1ccc(Cl)cc1)c1ccccc1c[n+]2Cc1ccccc1,-6.1% (inactive),-20.6% (inactive),-11.2% (inactive),-2.5% (inactive),11.4% (inactive),-16.2% (inactive)
Nc1ncnc2c1ccn2C1OC2COP(=O)(O)OC2C1O (stereo unspecified),-12.6% (inactive),-31.4% (inactive),-7.1% (inactive),8.45% (inactive),-18.3% (inactive),-15.1% (inactive)
O=P(OCCCl)(OCCCl)C(c1ccccc1)(c1ccccc1)c1ccccc1,63.4% (inactive),35.7% (inactive),72.6% (active),36.9% (inactive),38.5% (inactive),65.2% (inactive)
NC(=O)c1csc(N)n1,4.4% (inactive),3.95% (inactive),0% (inactive),3.55% (inactive),9.3% (inactive),-7.7% (inactive)
CC1(C)CNC[C@@](C)(O)C(=O)NC(C)(C)CNC[C@@](C)(O)C(=O)N1,9.75% (inactive),5.75% (inactive),-32.6% (inactive),4.7% (inactive),-46.3% (inactive),-9.2% (inactive)
O=C(CC1=Nc2nnc(-c3nnc4n3C(=O)C(CC(=O)C3CC3)=N4)n2C1=O)C1CC1,-10% (inactive),2.95% (inactive),-5.25% (inactive),-16.6% (inactive),-4.8% (inactive),-3.8% (inactive)
O=C1c2ccccc2C(=O)N1CNc1cccc(Cl)c1,6.45% (inactive),13.2% (inactive),9.45% (inactive),10.1% (inactive),4.6% (inactive),22.4% (inactive)
Cc1ccc([N+](=O)[O-])cc1NC(=O)C(=O)Cc1occc(=O)c1O,-12.6% (inactive),-6% (inactive),0.65% (inactive),-3.45% (inactive),-8.85% (inactive),-6.95% (inactive)
c1cc(-c2cc(-c3cc(-c4ccncc4)n[nH]3)[nH]n2)ccn1,9.45% (inactive),-2.6% (inactive),8.45% (inactive),3.3% (inactive),-13.8% (inactive),4.6% (inactive)
O=C1OC(c2cccc3ccc(Br)cc23)c2ccccc21 (stereo unspecified),21.1% (inactive),0.5% (inactive),6.2% (inactive),19.5% (inactive),16.1% (inactive),3.45% (inactive)
O=C(Nc1cccc(Cl)c1)OC1C=CCC1 (stereo unspecified),3.4% (inactive),1.75% (inactive),2.65% (inactive),-20.1% (inactive),-2.15% (inactive),-15.5% (inactive)
CCC(c1ccccc1)C(C(=O)O)C(=O)O (stereo unspecified),5.95% (inactive),-5.35% (inactive),0.55% (inactive),-16.8% (inactive),6.35% (inactive),6.65% (inactive)
CCCCCCCCCCCCSC(=O)CCC(=O)O,-49.5% (inactive),-11.9% (inactive),13.8% (inactive),-29.9% (inactive),1.85% (inactive),10.1% (inactive)
CCOCN1COCN(C)C1=O,8.1% (inactive),-6.55% (inactive),-6.45% (inactive),13.3% (inactive),20.1% (inactive),3.95% (inactive)
C=C(Br)CNC(=O)Nc1ccccn1,-10.2% (inactive),4.55% (inactive),-3.3% (inactive),-4.15% (inactive),-4.85% (inactive),-8.75% (inactive)
COc1ccc2c(c1)C(Cc1ccc(Oc3cc(CC4c5cc(OC)ccc5CC[N+]4(C)C)ccc3OC)cc1)[N+](C)(C)CC2 (stereo unspecified),-5.9% (inactive),2.75% (inactive),-7.45% (inactive),-9.55% (inactive),-6.5% (inactive),-12.2% (inactive)

Compound,growth inhibition [1],growth inhibition [2],growth inhibition [3],growth inhibition [4],growth inhibition [5],growth inhibition [6]
CCOC(=O)/C(=C\c1cc(OC)ccc1OC)P(=O)(OCC)OCC,39.2% (inactive),25.9% (inactive),18.4% (inactive),21.9% (inactive),7.6% (inactive),16.8% (inactive)
C/C(=N\N=C(/C)c1ccc(Br)s1)c1ccc(Br)s1,-42.5% (inactive),-35% (inactive),-23.7% (inactive),-18.3% (inactive),-12.8% (inactive),-28.1% (inactive)
CC1C(C(=O)NCC(c2ccccc2)c2ccccc2)CC2CCCCN21 (stereo unspecified),-15.5% (inactive),-4.75% (inactive),13.2% (inactive),-9.2% (inactive),11.2% (inactive),25.9% (inactive)
O=C(O)C1C2CCC(O2)C1C(=O)NCc1cccnc1 (stereo unspecified),23.1% (inactive),-3.8% (inactive),-11.7% (inactive),-9.9% (inactive),-11% (inactive),2.85% (inactive)
Cc1cn(C2CC(NO)C(CO[Si](C)(C)C(C)(C)C)O2)c(=O)[nH]c1=O (stereo unspecified),-3.75% (inactive),-0.25% (inactive),-3.45% (inactive),-3.9% (inactive),-30.4% (inactive),-35.7% (inactive)
Cc1cnc2c(N)nc(-c3ccccc3)nc2n1,8.55% (inactive),-2.1% (inactive),-6.9% (inactive),-39.4% (inactive),-5.15% (inactive),-0.45% (inactive)
CS(=O)(=O)OC1C(O)C(O)OC(CO)C1O (stereo unspecified),-18.4% (inactive),12.9% (inactive),4.5% (inactive),-49.7% (inactive),5.75% (inactive),7.7% (inactive)
COc1ccc2c(c1)C(=O)[C@@](Nc1ccc(C=O)cc1)(OC)[C@@](OC)(c1ccc([N+](=O)[O-])cc1)O2,9.3% (inactive),-3.05% (inactive),29.9% (inactive),2.3% (inactive),-9.45% (inactive),12.4% (inactive)
CC(C)(C)OC(=O)NC(CSSCC(NC(=O)OC(C)(C)C)C(=O)O)C(=O)O (stereo unspecified),-7.05% (inactive),-10.2% (inactive),-10.7% (inactive),-3.45% (inactive),-5.7% (inactive),-6.4% (inactive)
Cc1ccc(NC(=S)N(C)C)cc1,14.5% (inactive),15.9% (inactive),-10.6% (inactive),-71.8% (inactive),22.4% (inactive),-23.9% (inactive)
c1ccc2c(c1)[nH]c1ccncc12,-0.85% (inactive),0.1% (inactive),-1.6% (inactive),-40% (inactive),-9.7% (inactive),3.7% (inactive)
NC(Cc1ccc(S(=O)(=O)O)cc1)C(=O)NC(CCCCNC(=O)NCCCCC(NC(=O)C(N)Cc1ccc(S(=O)(=O)O)cc1)C(=O)NC(Cc1ccc(S(=O)(=O)O)cc1)C(=O)O)C(=O)NC(Cc1ccc(S(=O)(=O)O)cc1)C(=O)O (stereo unspecified),-11.7% (inactive),-3.8% (inactive),8.45% (inactive),-8.65% (inactive),22.6% (inactive),14.2% (inactive)
C/C(=N/NC(=O)c1ccccc1O)c1ccc(/C(C)=N\NC(=O)c2ccccc2O)c2nc3cc(C)c(C)cc3nc12,-41.2% (inactive),-14.3% (inactive),-31.4% (inactive),4.65% (inactive),6.7% (inactive),-27.8% (inactive)
COC1C=CC2OC(c3ccccc3)OCC2O1 (stereo unspecified),-16.2% (inactive),9.1% (inactive),-9.6% (inactive),-35% (inactive),10% (inactive),-1.65% (inactive)
N#CC(C(=O)/C(=N\NC(N)=O)C(C#N)c1ccc(Cl)cc1)c1ccc(Cl)cc1 (stereo unspecified),-33.6% (inactive),-7.25% (inactive),-22.1% (inactive),2.4% (inactive),-7.05% (inactive),-4.3% (inactive)
CC(=O)Oc1ccc(CCNC(c2ccccc2)c2ccccc2)cc1OC(C)=O,44% (inactive),13.2% (inactive),42.5% (inactive),-7.6% (inactive),-17.4% (inactive),38.3% (inactive)
O=C(NO)c1cc(O)c(O)c(O)c1,-14.5% (inactive),1.75% (inactive),-16.7% (inactive),-11.6% (inactive),-5.75% (inactive),-25.4% (inactive)
O=C(O)c1ccc(F)c([N+](=O)[O-])c1,7.15% (inactive),-16.6% (inactive),17.4% (inactive),-22.6% (inactive),-11.6% (inactive),12.4% (inactive)
